Measurements: PubChem BioAssay (NCATS)
Records with an inconclusive call do not appear. Entries that show only a call come without a potency. A number with no mark means an inactive call. Calls of active or inactive are those of the source. Unless noted, calls follow the shape of the dose curve; as a rule, active = well fitted curve in the direction sought with a large enough effect; inconclusive = small, poorly fitted or top-dose-only effect, or another doubt; inactive = no such curve, though single readings can be large; an effect the other way counts as inactive or inconclusive.

Key:
[1] = P-glycoprotein substrates identified in KB-8-5-11 adenocarcinoma cell line, qHTS therapeutic library screen (AID 1346987); also: nearly all actives have a fitted effect of over 65% in size; also: potency is read from the fitted curve at half-maximal effect
Procedure, shortened: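 Human cervical adenocarcinoma KB-8-5-11 cells, selected in colchicine to over-express P-gp and assayed without it, were exposed for 72 h to titrated compounds. An ATP-based luminescent viability signal gave AC50.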

[2] = molecular target: Atrial natriuretic peptide receptor 1 (Homo sapiens) (UniProt P16066); assay: Natriuretic polypeptide receptor (hNpr1) antagonism - Pilot screen (AID 1347049; calls by dose curve;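 also: agonist-evoked cGMP luminescence read 20 min after hNppA addition; series mostly up to about 58 µM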)
Procedure, shortened: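 cGMP-sensor HEK293/hNpr1 cells, 1500/well, plated overnight at 37C. 2% GloSensor reagent, 2 h RT. Compound (23 nL pin transfer) 30 min RT, baseline luminescence pre-read. 0.1 nM hNppA, 20 min RT, post-read.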

[3] = NS1 protein of Zika virus - qHTS assay to identify small molecule inhibitors in human HEK 293 cells (AID 1347053); also: series mostly up to about 46 µM; nearly all actives have a fitted effect of over 55% in size
Procedure, shortened: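 In this cell-based screen, HEK 293 cultures received compound for one hour before Zika MR766 at MOI = 0.5. NS1 was quantified 24 hours later by TR-FRET, normalized to virus-free wells and infected wells.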

[4] = molecular target: Tyrosine-protein phosphatase non-receptor type substrate 1 (Homo sapiens) + Leukocyte surface antigen CD47 (Homo sapiens) (UniProt P78324+Q08722); assay: CD47-SIRPalpha protein protein interaction - LANCE assay qHTS validation (AID 1347057; active = well fitted curve in the direction sought with a large enough effect in the signal ratio, with a control signal flat, not every such curve was filed as active; the % refers to the signal ratio; also: series mostly up to about 38 µM)
Procedure, shortened: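 Inhibition of soluble CD47/SIRPalpha ectodomain association by titrated compounds, measured as 665/615 nm time-resolved FRET ratio after sequential 30 min room-temperature incubations.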

Tyrosine-protein phosphatase non-receptor type substrate 1 (Homo sapiens) + Leukocyte surface antigen CD47 (Homo sapiens), sequence (P78324 whole entry, looked up, the tested form may be a part): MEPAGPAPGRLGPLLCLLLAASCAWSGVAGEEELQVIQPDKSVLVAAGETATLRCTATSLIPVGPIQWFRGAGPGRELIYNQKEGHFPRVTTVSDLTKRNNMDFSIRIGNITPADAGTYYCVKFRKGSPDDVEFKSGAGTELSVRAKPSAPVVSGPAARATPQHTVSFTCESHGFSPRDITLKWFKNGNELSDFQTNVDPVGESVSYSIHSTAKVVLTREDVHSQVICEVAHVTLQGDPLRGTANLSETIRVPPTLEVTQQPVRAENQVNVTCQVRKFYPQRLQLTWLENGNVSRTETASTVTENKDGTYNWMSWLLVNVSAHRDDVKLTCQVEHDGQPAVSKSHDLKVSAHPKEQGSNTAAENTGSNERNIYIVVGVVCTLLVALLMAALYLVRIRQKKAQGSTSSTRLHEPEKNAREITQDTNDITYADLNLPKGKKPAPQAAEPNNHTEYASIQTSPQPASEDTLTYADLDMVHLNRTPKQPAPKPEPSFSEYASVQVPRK
Tyrosine-protein phosphatase non-receptor type substrate 1 (Homo sapiens) + Leukocyte surface antigen CD47 (Homo sapiens), sequence (Q08722 whole entry, looked up, the tested form may be a part): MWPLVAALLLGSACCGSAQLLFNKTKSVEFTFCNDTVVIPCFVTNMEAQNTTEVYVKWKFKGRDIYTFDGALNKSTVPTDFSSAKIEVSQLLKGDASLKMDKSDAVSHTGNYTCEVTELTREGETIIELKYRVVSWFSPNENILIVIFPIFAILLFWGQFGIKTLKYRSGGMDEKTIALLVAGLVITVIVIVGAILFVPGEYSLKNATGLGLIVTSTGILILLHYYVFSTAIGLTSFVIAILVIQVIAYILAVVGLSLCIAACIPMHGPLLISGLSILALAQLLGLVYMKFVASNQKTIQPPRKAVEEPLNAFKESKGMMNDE
Atrial natriuretic peptide receptor 1 (Homo sapiens), sequence (P16066 whole entry, looked up): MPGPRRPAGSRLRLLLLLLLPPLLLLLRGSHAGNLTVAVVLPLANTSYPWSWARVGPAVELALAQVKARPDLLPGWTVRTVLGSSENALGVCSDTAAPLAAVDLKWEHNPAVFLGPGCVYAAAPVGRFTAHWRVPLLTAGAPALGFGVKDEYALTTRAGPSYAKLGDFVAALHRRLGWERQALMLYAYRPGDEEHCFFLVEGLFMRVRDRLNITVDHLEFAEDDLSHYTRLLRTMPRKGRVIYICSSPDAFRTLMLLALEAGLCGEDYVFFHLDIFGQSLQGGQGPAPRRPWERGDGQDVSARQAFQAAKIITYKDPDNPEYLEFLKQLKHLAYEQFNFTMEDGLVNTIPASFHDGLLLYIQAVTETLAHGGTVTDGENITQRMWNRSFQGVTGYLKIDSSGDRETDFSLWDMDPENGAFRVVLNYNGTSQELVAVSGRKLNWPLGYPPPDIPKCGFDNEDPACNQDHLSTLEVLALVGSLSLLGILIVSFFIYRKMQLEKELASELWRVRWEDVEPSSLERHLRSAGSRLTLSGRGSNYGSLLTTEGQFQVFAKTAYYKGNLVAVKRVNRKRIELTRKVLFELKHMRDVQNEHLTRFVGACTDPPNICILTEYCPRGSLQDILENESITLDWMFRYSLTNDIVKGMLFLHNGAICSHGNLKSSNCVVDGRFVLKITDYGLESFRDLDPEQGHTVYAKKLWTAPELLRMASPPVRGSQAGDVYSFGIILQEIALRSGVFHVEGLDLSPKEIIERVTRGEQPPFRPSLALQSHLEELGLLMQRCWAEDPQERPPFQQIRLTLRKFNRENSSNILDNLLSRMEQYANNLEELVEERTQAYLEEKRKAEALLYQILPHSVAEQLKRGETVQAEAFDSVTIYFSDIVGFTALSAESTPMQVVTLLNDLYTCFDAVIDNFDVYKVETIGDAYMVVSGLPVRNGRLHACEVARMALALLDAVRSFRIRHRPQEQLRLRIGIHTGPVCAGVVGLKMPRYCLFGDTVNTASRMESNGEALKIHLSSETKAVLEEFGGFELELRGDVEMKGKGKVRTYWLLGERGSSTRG

Compound	Potency [1]	outcome [2]	Potency [3]	outcome [4]
CNCCC=C1c2ccccc2CCc2ccccc21	20.6 µM (active)	inactive	inactive	inactive
CC(O)C(=O)O (centres undefined)	inactive	–	inactive	–
CCC(C(=O)OCCN(CC)CC)c1ccccc1 (centres undefined)	inactive	–	inactive	–
Cc1c(C)n(Cc2ccccc2)c2ccc(C(=O)OCCN(C)C)cc12	23.1 µM (active)	–	inactive	–
COc1ccc(C2C(=O)c3ccccc3C2=O)cc1	inactive	–	inactive	–
CCN1CCCC1=O	inactive	–	inactive	–
NC(CO)(CO)CO	inactive	–	inactive	–
O=C1OCCN1/N=C/c1ccc([N+](=O)[O-])o1	inactive	–	inactive	–
O=c1ccc2ccccc2o1	inactive	–	inactive	–
C[C@]12CCC(=O)C=C1[C@@H]1C[C@@H]1[C@H]1[C@@H]3[C@@H]4C[C@@H]4[C@@]4(CCC(=O)O4)[C@@]3(C)CC[C@@H]12	4.11 µM (active)	–	inactive	–
C=CCc1ccc(O)c(OC)c1	inactive	–	inactive	–
CC(C)(C(=O)c1cccnc1)c1cccnc1	inactive	–	inactive	–
CCN1CCN(c2cc3c(cc2F)c(=O)c(C(=O)O)cn3C2CC2)CC1	inactive	–	inactive	–
CC(=O)N(O)CCCCCNC(=O)CCC(=O)N(O)CCCCCNC(=O)CCC(=O)N(O)CCCCCN	inactive	–	inactive	–
COc1cc(OC)cc(OC)c1	inactive	–	inactive	–
NC(CS)C(=O)O (centres undefined)	inactive	–	inactive	–
CC(O)(P(=O)(O)O)P(=O)(O)O	inactive	–	inactive	–
CC(C)NC[C@@H](O)COc1cccc2ccccc12	inactive	–	inactive	–
CC1(C)OC[C@@H](COC(=O)CCc2ccc(OC[C@@H](O)CNCCNC(=O)N3CCOCC3)cc2)O1	inactive	–	inactive	–
O=C(O)CCCCC(=O)O	inactive	–	inactive	–
CC(=O)N/N=C/c1ccc([N+](=O)[O-])o1	inactive	–	inactive	–
CN(C)CCOc1ccccc1Cc1ccccc1	inactive	–	inactive	–
O=C(OCCOCCO)c1ccccc1Nc1cccc(C(F)(F)F)c1	inactive	–	inactive	–

Compound	Potency [1]	outcome [2]	Potency [3]	outcome [4]
Cc1cc(O)c(C(C)C)cc1Cl	inactive	–	inactive	–
CN(C)CC/C=C1/c2ccccc2COc2ccc(CC(=O)O)cc21	inactive	–	inactive	–
C[C@]12CC[C@@H]3c4ccc(O)cc4CC[C@H]3[C@@H]1C[C@@H](O)[C@@H]2O	inactive	–	inactive	–
CCOC(=O)COc1ccc2c(C)c(CCN(CC)CC)c(=O)oc2c1Cl	inactive	–	inactive	–
CN(C/C=C/c1ccccc1)Cc1cccc2ccccc12	inactive	–	inactive	–
COc1cc(-c2ccc(=O)[nH]n2)ccc1OC(F)F	0.116 µM (active)	–	inactive	–
COc1cc(C(=S)N2CCOCC2)cc(OC)c1OC	inactive	–	inactive	–
Cc1ncc(CSSCc2cnc(C)c(O)c2CO)c(CO)c1O	inactive	–	inactive	–
CNC(=O)CN(CCN(CCN(CC(=O)[O-])CC(=O)NC)CC(=O)[O-])CC(=O)[O-].O.[Gd+3]	inactive	–	inactive	–
C=C(CC)C(=O)c1ccc(OCC(=O)O)c(Cl)c1Cl	inactive	–	inactive	–
CN1[C@@H]2CC[C@H]1CC(OC(=O)c1c[nH]c3ccccc13)C2 (some centres undefined)	inactive	–	inactive	–
Oc1c(Cl)cc(Cl)cc1Sc1cc(Cl)cc(Cl)c1O	4.61 µM (active)	–	inactive	–
C[C@]12CCC(=O)C=C1CC[C@H]1[C@@H]3CC[C@](O)(C(=O)CO)[C@@]3(C)C[C@H](O)[C@@]12F	inactive	–	inactive	–
CCCCC(=O)O[C@]1(C(=O)CO)CC[C@H]2[C@@H]3CCC4=CC(=O)CC[C@]4(C)[C@H]3[C@@H](O)C[C@@]21C	inactive	–	inactive	–
CCCN1CCCC[C@H]1C(=O)Nc1c(C)cccc1C	inactive	–	inactive	–
CC(=O)OCC(=O)[C@@]12N=C(C)O[C@@H]1C[C@H]1[C@@H]3CCC4=CC(=O)C=C[C@]4(C)[C@H]3[C@@H](O)C[C@@]12C	inactive	–	inactive	–
CCC(=O)c1c(O)cc(O)cc1O	inactive	–	inactive	–
CNCC[C@@H](Oc1ccccc1C)c1ccccc1	inactive	–	inactive	–
C[C@H](O)C(=O)Nc1c(I)c(C(=O)NC(CO)CO)c(I)c(C(=O)NC(CO)CO)c1I	inactive	–	inactive	–
NC[C@H]1O[C@H](O[C@H]2[C@H](O)[C@@H](O[C@H]3O[C@H](CO)[C@@H](O)[C@H](N)[C@H]3O)[C@H](N)C[C@@H]2N)[C@H](N)[C@@H](O)[C@@H]1O	inactive	–	inactive	–
Cc1ccccc1C(=O)Nc1ccc(C(=O)N2CCCC(N(C)C)c3ccccc32)cc1 (centres undefined)	5.8 µM (active)	–	inactive	–
CCCCOc1cc(C(=O)NCCN(CC)CC)c2ccccc2n1	inactive	–	inactive	–
C[C@]12C=CC(=O)C=C1[C@@H](F)C[C@@H]1[C@@H]2[C@@H](O)C[C@@]2(C)[C@H]1CC[C@]2(O)C(=O)CO	inactive	–	inactive	–
